# Test results reported in PubChem BioAssay AID504401 (The Scripps Research Institute Molecular Screening Center, 2011).
# Values without a mark were called inactive. No rule for the calls is given here.
# Test system: Rolipram
# Assay: CYP450 and receptor off-target profile – biochemical, Ricerca HitProfilingScreen, selectivity assay for GPR7 antagonist project, late-stage follow-up (AID 504401)
# Conditions: Ricerca radioligand binding and CYP450 panel, at 10 µM, hits give high values
structure (smiles),measurement,value
COc1ccc(Oc2c(Cl)cnn(-c3cc(C)cc(C)c3)c2=O)cc1,inhibition,22%
